# PubChem BioAssay (NCI)
# This is part of a sample that, as a whole, favours compounds with a hit. Of some 83,000 tested, about 20% had one in any assay.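 For each line, cells grew in 96-well plates with the test compound present at a single concentration for 48 hours.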 Activity calls are given as the source filed them. Rule for the calls: active = growth percent below 10; inactive = the rest.
# System: HCT-116 colon
# Assay: NCI-60 one-dose screen, 48 h (100 = growth as untreated, 0 = no growth, -100 = all killed)
# Details: 10 µM unless noted
row,SMILES,growth
1,COc1cc2ncnc(-n3ncc4cc(NC(=O)Nc5ccccc5)ccc43)c2cc1OC,6.38% (active)
2,CC1(c2ccc(Br)cc2)NC(=O)NC1=O (stereo not given),99.5% (inactive)
3,O=C(N/N=C\c1ccc(Cl)cc1)C(=O)N/N=C\c1ccc(Cl)cc1,106% (inactive)
4,COc1cc(-c2nc(/C=C3/C(=O)Nc4ccccc43)c3ccccn23)cc(OC)c1OC,67.2% (inactive)
5,CCCCN(CCCC)c1ccc(C(=O)O)cc1,97.3% (inactive)
6,COC(=O)c1c[n+]([O-])ccc1OC,113% (inactive)
7,CC(=O)O.[In],106% (inactive)
8,Cc1nnc(/N=C2\NC(=O)/C(=C/C=C/c3ccccc3)S2)s1,36.9% (inactive)
9,CC(=O)N1N=C(c2ccc(Cl)cc2)CC1c1cn(-c2ccccc2)nc1-c1ccc([N+](=O)[O-])cc1 (stereo not given),97.1% (inactive)
10,O=C1Nc2ccccc2/C1=C/c1cn(CC(O)Cn2cc(/C=C3\C(=O)Nc4ccccc43)c3ccccc32)c2ccccc12 (stereo not given),-64.2% (active)
11,Nc1nc2c(c3ncncc13)C(c1cccc(C(F)(F)F)c1)Cc1ncncc1-2 (stereo not given),18.5% (inactive)
12,O=C(Nc1ccccc1)Nc1ccc(Nc2ncnc3sc4c(c23)CCCC4)cc1,115% (inactive)
13,O=C(/C=C\c1ccc(NCc2ccc(C(=O)O)cc2)cc1)CCl,-15.3% (active)
14,CCCC(C)c1cc(Cc2cc(Cl)cc(Cl)c2O)c(O)c(Cc2cc(Cl)cc(Cl)c2O)c1 (stereo not given),4.58% (active)
15,CCC(C)(CC)c1ccc(O)c(C)c1,96.6% (inactive)
16,CC1(C)CC(=O)C2=C(C1)Oc1nc(N)c(C#N)c(N)c1C2c1ccc(F)cc1 (stereo not given),109% (inactive)
17,CCOc1ccc(/C=N/NC(=O)c2cccc3ccccc23)cc1OCC,103% (inactive)
18,CCN(CC)C(=O)C1(C)CCCC2(C)c3cc(OC(C)=O)ccc3CCC12 (stereo not given),84.9% (inactive)
19,COc1ccc(-c2nc(SCC(C)C)nc(Nc3ccc(C(=O)O)cc3)c2C#N)cc1,85.1% (inactive)
20,O=C(/C=C/c1cccc(O)c1)c1cccc(-n2cc(-c3ccc(Cl)cc3)[nH]c2=O)c1,-85.2% (active)

row,SMILES,growth
1,CC(O)c1cc[cH-]c1.[Fe+2].c1cc[cH-]c1 (stereo not given),94.1% (inactive)
2,CC1(C)C(O)NC(Cl)=C(C#N)C1(C#N)C#N (stereo not given),101% (inactive)
3,COC(=O)C(C)[C@H]1CC[C@@H]2[C@]1(C)CC=C1[C@]23C=C[C@]2(C[C@@H](OC(C)=O)CC[C@]12C)C(C(=O)OC)C3C(=O)OC (stereo not given in full),63.7% (inactive)
4,CC(C)C(=O)c1ccc(Cl)s1,97% (inactive)
5,CC1=C(C)C(=O)C(C(C)C2=C(C)C(=O)C(C)=C(C)C2=O)=C(C)C1=O,71.2% (inactive)
6,Cc1ccc2c(O)c(O)cc(NC(C)CCCN)c2n1 (stereo not given),34.7% (inactive)
7,O=S(=O)(Cc1cccc2c(CS(=O)(=O)c3ccc(Cl)cc3)cccc12)c1ccc(Cl)cc1,95.5% (inactive)
8,C=CN(C)S(C)(=O)=O,19.7% (inactive)
9,CCCCCCCCCCCCCCCCC(=O)O.CCCCCCCCCCCCCCCCCC(=O)O.CCCCCCCCCCCCCCCCCC(=O)O.CCCCCCCCCCCCCCCCCC(=O)O.CCCCCCCCCCCCCCCCCC(=O)O.CO[CH-]OC12COC1CC(O)C1(C)C(O)C(OC(C)O)C3=C(C)C(OC(=O)C(O)C([NH-])c4ccccc4)CC(O)(C(OC(=O)c4ccccc4)C21)C3(C)C.[Cu+].[Zn].[Zn].[Zn].[Zn].[Zn] (stereo not given),13.3% (inactive)
10,COc1ccccc1Cn1cc2c(c1)-c1oncc1CC2,9.05% (active)
11,CC(=O)OCC(=O)[C@@]1(O)[C@H](C)C[C@H]2[C@@H]3C=C(C)C4=Cc5c(cnn5-c5ccc(F)cc5)C[C@]4(C)[C@H]3[C@@H](O)C[C@@]21C,15.7% (inactive)
12,O=C(/C=C\c1ccccc1Cl)c1ccccc1,53.9% (inactive)
13,CCOC(=O)C(C)C(C)(O)c1ccccc1 (stereo not given),97.1% (inactive)
14,CCCCCCCCCCCCCCCCCC1=NCCN1CS(=O)(=O)O,44.2% (inactive)
15,CCCCCCCCCCCC(=O)OC(C)C(=O)Nc1ccccc1 (stereo not given),96.5% (inactive)
16,CCCCCCCCCCC1OC(C)CC(C)O1 (stereo not given),97.3% (inactive)
17,COc1cc(OC)c(/C=C/c2ccc3ccccc3[n+]2C)c(OC)c1,2.2% (active)
18,CCOC(=O)c1cc(C(=O)c2ccc(Br)cc2)n2cc(C)cc(C)c12,75.3% (inactive)
19,Cc1ccc(OCCn2ccc(=O)n(CCOc3ccc(Cl)cc3C(=O)c3cc(C)cc(C)c3)c2=O)cc1,34.5% (inactive)
20,O=C1C(Cl)=C(SC2=NCCN2)C(=O)c2ccccc21,65% (inactive)

# System: HCC-2998 colon
# Assay: as above
# Details: 10 µM unless noted
row,SMILES,growth
1,COc1cc2ncnc(-n3ncc4cc(NC(=O)Nc5ccccc5)ccc43)c2cc1OC,34.1% (inactive)
2,CC1(c2ccc(Br)cc2)NC(=O)NC1=O (stereo not given),106% (inactive)
3,O=C(N/N=C\c1ccc(Cl)cc1)C(=O)N/N=C\c1ccc(Cl)cc1,110% (inactive)
4,COc1cc(-c2nc(/C=C3/C(=O)Nc4ccccc43)c3ccccn23)cc(OC)c1OC,78.1% (inactive)
5,CCCCN(CCCC)c1ccc(C(=O)O)cc1,100% (inactive)
6,COC(=O)c1c[n+]([O-])ccc1OC,104% (inactive)
7,CC(=O)O.[In],108% (inactive)
8,Cc1nnc(/N=C2\NC(=O)/C(=C/C=C/c3ccccc3)S2)s1,67% (inactive)
9,CC(=O)N1N=C(c2ccc(Cl)cc2)CC1c1cn(-c2ccccc2)nc1-c1ccc([N+](=O)[O-])cc1 (stereo not given),231% (inactive)
10,O=C1Nc2ccccc2/C1=C/c1cn(CC(O)Cn2cc(/C=C3\C(=O)Nc4ccccc43)c3ccccc32)c2ccccc12 (stereo not given),-16.9% (active)
11,Nc1nc2c(c3ncncc13)C(c1cccc(C(F)(F)F)c1)Cc1ncncc1-2 (stereo not given),64.3% (inactive)
12,O=C(Nc1ccccc1)Nc1ccc(Nc2ncnc3sc4c(c23)CCCC4)cc1,95.4% (inactive)
13,O=C(/C=C\c1ccc(NCc2ccc(C(=O)O)cc2)cc1)CCl,97.5% (inactive)
14,CCCC(C)c1cc(Cc2cc(Cl)cc(Cl)c2O)c(O)c(Cc2cc(Cl)cc(Cl)c2O)c1 (stereo not given),8.08% (active)
15,CCC(C)(CC)c1ccc(O)c(C)c1,116% (inactive)
16,CC1(C)CC(=O)C2=C(C1)Oc1nc(N)c(C#N)c(N)c1C2c1ccc(F)cc1 (stereo not given),132% (inactive)
17,CCOc1ccc(/C=N/NC(=O)c2cccc3ccccc23)cc1OCC,105% (inactive)
18,CCN(CC)C(=O)C1(C)CCCC2(C)c3cc(OC(C)=O)ccc3CCC12 (stereo not given),109% (inactive)
19,COc1ccc(-c2nc(SCC(C)C)nc(Nc3ccc(C(=O)O)cc3)c2C#N)cc1,97.7% (inactive)
20,O=C(/C=C/c1cccc(O)c1)c1cccc(-n2cc(-c3ccc(Cl)cc3)[nH]c2=O)c1,-64.4% (active)

row,SMILES,growth
1,CC(O)c1cc[cH-]c1.[Fe+2].c1cc[cH-]c1 (stereo not given),109% (inactive)
2,CC1(C)C(O)NC(Cl)=C(C#N)C1(C#N)C#N (stereo not given),90.4% (inactive)
3,COC(=O)C(C)[C@H]1CC[C@@H]2[C@]1(C)CC=C1[C@]23C=C[C@]2(C[C@@H](OC(C)=O)CC[C@]12C)C(C(=O)OC)C3C(=O)OC (stereo not given in full),91.4% (inactive)
4,CC(C)C(=O)c1ccc(Cl)s1,99.7% (inactive)
5,CC1=C(C)C(=O)C(C(C)C2=C(C)C(=O)C(C)=C(C)C2=O)=C(C)C1=O,23.4% (inactive)
6,Cc1ccc2c(O)c(O)cc(NC(C)CCCN)c2n1 (stereo not given),60.4% (inactive)
7,O=S(=O)(Cc1cccc2c(CS(=O)(=O)c3ccc(Cl)cc3)cccc12)c1ccc(Cl)cc1,101% (inactive)
8,C=CN(C)S(C)(=O)=O,53% (inactive)
9,CCCCCCCCCCCCCCCCC(=O)O.CCCCCCCCCCCCCCCCCC(=O)O.CCCCCCCCCCCCCCCCCC(=O)O.CCCCCCCCCCCCCCCCCC(=O)O.CCCCCCCCCCCCCCCCCC(=O)O.CO[CH-]OC12COC1CC(O)C1(C)C(O)C(OC(C)O)C3=C(C)C(OC(=O)C(O)C([NH-])c4ccccc4)CC(O)(C(OC(=O)c4ccccc4)C21)C3(C)C.[Cu+].[Zn].[Zn].[Zn].[Zn].[Zn] (stereo not given),21.6% (inactive)
10,COc1ccccc1Cn1cc2c(c1)-c1oncc1CC2,-43.1% (active)
11,CC(=O)OCC(=O)[C@@]1(O)[C@H](C)C[C@H]2[C@@H]3C=C(C)C4=Cc5c(cnn5-c5ccc(F)cc5)C[C@]4(C)[C@H]3[C@@H](O)C[C@@]21C,-35.3% (active)
12,O=C(/C=C\c1ccccc1Cl)c1ccccc1,94.6% (inactive)
13,CCOC(=O)C(C)C(C)(O)c1ccccc1 (stereo not given),84.4% (inactive)
14,CCCCCCCCCCCCCCCCCC1=NCCN1CS(=O)(=O)O,101% (inactive)
15,CCCCCCCCCCCC(=O)OC(C)C(=O)Nc1ccccc1 (stereo not given),103% (inactive)
16,CCCCCCCCCCC1OC(C)CC(C)O1 (stereo not given),101% (inactive)
17,COc1cc(OC)c(/C=C/c2ccc3ccccc3[n+]2C)c(OC)c1,13.4% (inactive)
18,CCOC(=O)c1cc(C(=O)c2ccc(Br)cc2)n2cc(C)cc(C)c12,102% (inactive)
19,Cc1ccc(OCCn2ccc(=O)n(CCOc3ccc(Cl)cc3C(=O)c3cc(C)cc(C)c3)c2=O)cc1,64.5% (inactive)
20,O=C1C(Cl)=C(SC2=NCCN2)C(=O)c2ccccc21,106% (inactive)
